Screens (PubChem BioAssay)
CRFBP-R2 block – antagonists of CRF-BP/CRF-R2 complex, primary screen, cell-based, HEK293, calcium dye fluorescence, uHTS; inhibition, % at 11.8 µM; 350,000 tested, 0.59% active; CRF-induced calcium fluorescence;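 active = inhibition of the ligand-induced calcium signal above about 50% at the single tested concentration, limit read from the data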
CRFBP-R2 agonist – agonists of CRF-BP/CRF-R2 complex, primary screen, cell-based, HEK293, calcium dye fluorescence, uHTS; AID 588473, 2011; 350,000 tested, 0.46% active; activation, % at 13.2 µM; CRF-binding protein / CRF receptor 2 complex (human); calcium dye fluorescence (FLIPR); percent of saturating CRF peptide response;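 active = activation of at least 50%, plus an integration ratio under a set limit after plate pattern correction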;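 note: plate controls were neutral control wells without compound for no effect and CRF at EC100 for full effect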
Myeloid diff 2 – induction of myeloid progenitor differentiation, primary screen, cell-based, flow cytometry, MLPCN library | ER-HoxA9 myeloid progenitors, lysozyme-GFP differentiation | calls only at 10 µM | 360,000 tested, 1% active | AID 624256, 2012;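 active = normalized GFP-positive differentiation at or above the plate's own cutoff, the solvent-only control mean plus 3 SD; inconclusive = no clear call, values can overlap the other calls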;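 note: cells exposed to compound for four days before flow analysis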
IDE cell inh – human IDE inhibitors in live cells, primary screen, fluorescence polarization, HEK cells, FAbetaB substrate; Insulin-degrading enzyme (Homo sapiens), P14735; FAbetaB cleavage; inhibition, % at 5.59 µM; 320,000 tested, 0.41% active;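 active = percent inhibition above the average of all tested compounds plus 3 SD, set per screening campaign, cut at about 16% in these data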;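 note: IDE supplied by intact live HEK cells; FP after avidin binding of uncleaved biotin substrate so inhibition keeps polarization high; 0% = DMSO wells and 100% = 60 µM reference IDE inhibitor Ii1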
Target sequence (P14735 whole entry, looked up): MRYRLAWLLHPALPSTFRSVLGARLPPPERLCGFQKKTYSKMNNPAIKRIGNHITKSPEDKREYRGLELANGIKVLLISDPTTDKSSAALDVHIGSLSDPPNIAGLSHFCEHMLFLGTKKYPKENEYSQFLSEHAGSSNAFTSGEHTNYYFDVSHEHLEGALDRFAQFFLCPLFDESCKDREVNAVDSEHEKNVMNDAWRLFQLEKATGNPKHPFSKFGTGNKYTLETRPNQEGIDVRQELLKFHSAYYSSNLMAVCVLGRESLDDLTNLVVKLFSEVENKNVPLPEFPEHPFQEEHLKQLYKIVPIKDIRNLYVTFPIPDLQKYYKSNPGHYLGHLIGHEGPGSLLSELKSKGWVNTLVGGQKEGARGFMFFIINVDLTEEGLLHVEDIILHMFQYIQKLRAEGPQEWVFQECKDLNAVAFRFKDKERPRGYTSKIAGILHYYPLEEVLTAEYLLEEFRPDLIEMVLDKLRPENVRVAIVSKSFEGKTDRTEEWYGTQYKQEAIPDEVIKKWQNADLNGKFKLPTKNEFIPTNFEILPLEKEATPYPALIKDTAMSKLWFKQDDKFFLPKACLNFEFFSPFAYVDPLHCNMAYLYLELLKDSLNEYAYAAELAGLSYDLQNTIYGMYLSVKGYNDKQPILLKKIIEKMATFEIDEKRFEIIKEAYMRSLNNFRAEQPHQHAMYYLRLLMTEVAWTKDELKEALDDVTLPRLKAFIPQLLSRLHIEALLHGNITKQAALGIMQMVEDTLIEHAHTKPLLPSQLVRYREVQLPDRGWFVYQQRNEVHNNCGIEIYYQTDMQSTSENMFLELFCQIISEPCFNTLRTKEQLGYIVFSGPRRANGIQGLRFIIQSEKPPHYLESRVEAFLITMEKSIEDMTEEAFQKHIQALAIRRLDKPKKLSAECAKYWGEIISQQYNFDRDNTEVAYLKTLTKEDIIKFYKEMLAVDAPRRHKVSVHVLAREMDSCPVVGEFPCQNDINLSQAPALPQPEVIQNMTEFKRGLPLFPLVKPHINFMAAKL
IDE act – human IDE activators in live cells, primary screen, fluorescence polarization, HEK cells, FAbeta-B substrate; Insulin-degrading enzyme (Homo sapiens), P14735; FAbeta-B cleavage; 0% vehicle, 100% cell-free pure enzyme wells; activation, % at 5.96 µM; 340,000 tested, 0.073% active; AID 493087, 2011;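 active = activation above the mean of all tested compounds plus 3 SD, set per screening campaign, cut at about 17% in these data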
TPT1 inh – Candida albicans TPT1 enzyme inhibitors, primary screen, biochemical, fluorescence polarization; tRNA 2'-phosphotransferase TPT1 (Candida albicans SC5314); recombinant caTPT1, FP RNA substrate dephosphorylation; inhibition, % at 5 µM; 300,000 tested, 0.81% active; AID 1962, 2009;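 active = inhibition above the mean of all tested compounds plus 3 SD, set per screening campaign, cut at about 24% in these data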;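 note: plate controls were DMSO alone for no effect and ferristatin control at 100 nM for full effect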
IDE cell inh cf – human IDE inhibitors in live cells, confirmation, fluorescence polarization, HEK cells, FAbetaB substrate; shares compounds with IDE cell inh; FAbetaB cleavage; inhibition, % at 5.59 µM; 1,200 tested, 51% active; AID 435028, 2010;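 active = mean inhibition across triplicate wells above the cutoff set by the earlier primary insulin-degrading enzyme screen, cut at about 16% in these data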;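 note: 0% = DMSO wells and 100% = 60 µM reference IDE inhibitor Ii1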
HEK293 tox – cytotoxicity in HEK cells, cytotoxicity control for IDE inhibitor project, cell-based, luminescence | shares compounds with IDE cell inh | HEK293 cytotoxicity, ATP luminescence | inhibition, % at 5.59 µM | 1,200 tested, 28% active; in the data active = inhibition above about 22%;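 note: 0% = vehicle wells and 100% = reference cytotoxic drug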
* = called active by the depositor; i = inactive; ? = inconclusive; . = no result given. Rows were chosen to be rich in hits. Some 2.6% of all compounds tested hit in one or more screens of this group.

SMILES	CRFBP-R2 block	CRFBP-R2 agonist	Myeloid diff 2	IDE cell inh	IDE act	TPT1 inh	IDE cell inh cf	HEK293 tox
CCc1sc(C(=O)Nc2nc(-c3ccccn3)cs2)cc1C	14.1	-1.1	i	19.4*	-6.4	.	6.3	50.1*
COc1ccc(CNC(=O)COC(=O)c2ccc(F)c(S(=O)(=O)N3CCOCC3)c2)cc1	15.7	-2.2	i	17.4*	-3.1	.	1.3	6.6
COc1ccccc1N1CCN(C(=O)C(=O)c2cccc([N+](=O)[O-])c2)CC1	.	.	i	.	.	.	.	.
C[C@H](CO)N1C[C@H](C)[C@@H](CN(C)Cc2ccc(Oc3ccccc3)cc2)Oc2c(NC(=O)c3ccncc3)cccc2C1=O	12.3	-0.3	i	23.7*	-14.4	.	7.3	24.3*
CCOC(=O)Cc1csc(-n2sc3ccccc3c2=O)n1	-17.1	1.9	i	16.5*	-25.1	9.5	13.3	28.1*
CC[C@H]1OC(=O)C[C@@H](O)[C@H](C)[C@@H](O[C@@H]2O[C@H](C)C[C@H](N(C)C)[C@H]2O)[C@@H](CC=O)C[C@@H](C)C(=O)C=C[C@]2(C)O[C@H]2[C@@H]1C	.	.	.	-2.4	.	-2.2	.	.
O=C(N/N=C/c1ccccc1F)c1ccccc1OCc1ccccc1	8.8	-0.8	i	6.1	0.5	0.7	.	.
COc1ccc(N2CCN(C(=O)COC(=O)Cc3cccc(OC)c3)CC2)cc1	7.5	0.8	i	-2.5	1.9	-0.1	.	.
C=CCc1cc(/C=C2/NC(=S)NC2=O)cc(OC)c1O	-32.6	13.0	i	36.4*	-47.8	23.7	87.6*	7.7
COC(=O)c1cc(NC(=O)c2ccc(-c3ccccc3)cc2)ccc1Cl	7.8	1.0	i	30.2*	-18.7	2.2	9.4	27.9*
CCN=C1S/C(=C\c2cc(OCC)c(O)cc2Br)C(=O)N1CC	13.5	0.6	i	16.9*	-17.0	19.5	22.2*	23.0*
COc1ccc(NC(=O)c2ccc(-c3ccccc3)cc2)cc1S(=O)(=O)N1CCOCC1	1.3	0.1	i	22.2*	-25.1	2.2	18.6*	61.4*
c1ccc2c(c1)CCN(c1ncnc3c1[nH]c1ccccc13)C2	-23.1	-1.1	i	20.6*	-24.7	0.2	17.4*	80.3*
CC(C)N1CCc2c(sc(NC(=O)Cc3ccccc3)c2C(N)=O)C1	-49.2	3.4	i	-0.3	-2.9	2.3	.	.
Cc1ccccc1C(=O)NNC(=O)c1cc(N)cc([N+](=O)[O-])c1	-0.1	-2.1	i	-1.9	-0.1	-3.8	.	.
Nc1nnc(COc2ccc(Br)cc2Br)s1	-35.3	-0.8	i	-0.7	0.6	0.4	.	.
CN(CC(=O)Nc1ccc(F)cc1)C(=O)c1cccc(S(=O)(=O)N2CCN(c3ccccc3)CC2)c1	-11.0	0.4	i	-5.9	8.5	-4.2	.	.
Cc1c(-n2cc(C(=O)c3cc(Cl)ccc3O)cc(C#N)c2=O)c(=O)n(-c2ccccc2)n1C	-35.1	33.2	i	17.2*	-11.6	16.5	24.8*	3.5
Cc1cc(C(=O)CN2C(=O)C(=O)N(Cc3ccccc3)C2=O)c(C)n1Cc1ccccc1	4.2	4.3	i	-2.7	0.0	.	.	.
COc1ccc(C(=O)NC(C)CCc2ccccc2)cc1[N+](=O)[O-] (stereo not given)	14.3	-2.4	.	0.6	2.7	-1.2	.	.
Cc1cc2cc(C(c3nnnn3Cc3ccccc3)N3CCc4ccccc43)c(=O)[nH]c2cc1C (stereo not given)	-35.3	-1.4	i	16.5*	0.6	1.4	2.6	9.5
CCOc1ccc2[nH]c3c(N4CCN(c5ccccn5)CC4)ncnc3c2c1	-13.1	-2.4	i	25.0*	-29.9	-3.3	7.5	25.9*
Cc1ccc2c(c1)c1ncnc(N3CCOCC3)c1n2C	-11.0	-2.8	i	17.0*	-23.5	-1.8	12.1	9.9
